Results from PubChem BioAssay (NCI).
The panel holds about 83,000 compounds, 20% with a hit somewhere; the sample as a whole holds those more often.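 The test compound was applied at a single concentration to cells in 96-well plates for 48 hours, and percent growth was recorded.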 Calls of active or inactive are those of the source. The calls were made as follows: active = growth percent below 10; inactive = the rest.

system: MDA-MB-468 breast; assay: NCI-60 one-dose screen, 48 h (100 = growth as untreated, 0 = no growth, -100 = all killed); details: 10 µM unless noted

Compound | growth
OC(Cc1cc(CC(O)(C(F)(F)F)C(F)(F)F)nc(CC(O)(C(F)(F)F)C(F)(F)F)c1)(C(F)(F)F)C(F)(F)F | -37% (active)
Cc1cc(C(=O)c2ccccc2)cc(C)c1O | 111% (inactive)
N#C/C(=C\c1ccc(F)cc1)n1nc2cccc(F)c2n1 | 21.6% (inactive)
COc1cc(-c2cc(-c3cccs3)c(C#N)c(N3CCOCC3)n2)cc(OC)c1OC | 55% (inactive)
CC1(C)CC(=O)C=C(N)C1 | 90.5% (inactive)
C=C1c2nc3ccccc3n2C=C(c2cccc(Cl)c2)N1Cc1ccc(OC)cc1 | 32% (inactive)
OC(c1cc(C(F)(F)F)nc2c(C(F)(F)F)cccc12)C1CCCCN1 (centres undefined) | -5.03% (active)
CC1CCCCN1CCCNC(=O)c1ccc2c(c1)sc1nc(-c3ccc(F)cc3)cn12 (centres undefined) | 96.3% (inactive)
CCCCCCCCCCCCCCCCCC1=NCCN1CS(=O)(=O)O | 99.2% (inactive)
C/C(=C\c1csc(C)n1)[C@@H]1C[C@@H]2O[C@]2(C)CCC[C@H](C)[C@H](O)[C@@H](C)C(=O)C(C)(C)[C@@H](O)CC(=O)N1 | 22.4% (inactive)
Nc1nc(=O)n([C@H]2C[C@H](O)[C@@H](CO)O2)cc1C=O | 107% (inactive)
CC(=O)Nc1ccc(S(=O)(=O)n2ccc(-c3ccc4c(c3)CCC(C)(C)O4)n2)cc1 | 24.9% (inactive)
CN(C)CCCN1c2ccccc2CCc2ccccc21 | 39.6% (inactive)
COc1cc(O)c2c(=O)c3c(CC=C(C)C)cc(OC)c(O)c3oc2c1 | 64.6% (inactive)
Nc1cc(N)c2cccnc2c1O | 48.2% (inactive)
NC1=C(Br)C(=O)c2ncccc2C1=O | -14.8% (active)
O=C1OC(c2ccc(Cl)c(Cl)c2)=C/C1=C/c1cccc([N+](=O)[O-])c1 | 92.3% (inactive)
CN1C2CCC1/C(=C\c1ccc(F)cc1)C(=O)/C2=C/c1ccc(F)cc1 | 28.8% (inactive)
Clc1ccc2c(NCCNc3nc(-c4ccccc4)cc(-c4ccccc4)n3)ccnc2c1 | -53.8% (active)
Cc1cc(N)cc(C)c1-c1c(Br)cc(N)cc1Br | -28% (active)

Compound | growth
O=C(NNc1nc2cc(F)ccc2n2c(CN3CCCC3)ccc12)c1cnccn1 | -14.4% (active)
CNCCCOc1c(Br)cc(CCNC(=O)/C(Cc2ccc(OC)c(Br)c2)=N/O)cc1Br | 48.5% (inactive)
C=C(C)[C@@H]1CC[C@]2(CN)CC[C@]3(C)[C@H](CC[C@@H]4[C@@]5(C)CCC(N)[C@@](C)(CO)[C@@H]5CC[C@]43C)[C@@H]12 (some centres undefined) | -86.6% (active)
CSc1cccc([N+](=O)[O-])c1 | 94.1% (inactive)
COC(=O)C1=C(C(=O)ONCCN(C)C)C2C=CC1(C(Cc1ccccc1)Nc1ccc(F)cc1)O2 (centres undefined) | 75.3% (inactive)
CCN(Cc1ccccc1)c1ccc(C=O)cc1 | 62.9% (inactive)
Nc1ccccc1NC(=O)c1ccc(NC(=O)C/C=C/c2cccnc2)cn1 | -19.6% (active)
C/C(=N\NC(N)=S)C(C)(C)O | 26.2% (inactive)
O=C(N=Nc1c(O)[nH]c2ccccc12)Nc1ccc(Br)cc1 | 70.5% (inactive)
COc1cccc(/C=C/C(=O)c2ccc(NC(=O)COc3cccc4cccnc34)cc2)c1 | 90.9% (inactive)
N#C/C(=C\c1ccc(-c2ccc(Cl)cc2)o1)C(=O)Nc1ncc(Cc2ccc(Cl)cc2)s1 | 77.9% (inactive)
O=C(/C=C/C=C/c1csc(Br)n1)NO | 99.7% (inactive)
CC(C)(C)c1ccc(Cn2cc(CSc3nc4ccccc4s3)nn2)cc1 | 93.6% (inactive)
CSc1ccc(-c2n[nH]nc2-c2cc3ccccc3s2)cc1 | 54% (inactive)
N=C1CC(=O)NN1C(=O)CSc1nc2sc3c(c2c(=O)n1-c1ccc(Cl)cc1)CCCC3 | 106% (inactive)
COc1ccc(NC(=O)CSc2nc3ccccc3c(=O)n2Cc2cc(OC)c(OC)c(OC)c2)cc1 | 104% (inactive)
COc1cc2oc3cc(C)oc(=O)c3c2cc1OC | 91% (inactive)
CCOC(=O)C1C(=O)C=C(c2ccc(OC)cc2)CC1c1sc(N(C)Cc2ccccc2)nc1Cl (centres undefined) | 58.3% (inactive)
Cc1nc2ccc(Nc3nc(NCCN4CCOCC4)nc(Nc4ccc(F)cc4)n3)cc2n1Cc1ccccc1 | 14% (inactive)
